Measured values published in PubChem BioAssay AID1159580 (chemical genetic matrix, 2015).
The campaign covered roughly 5,500 compounds. About 2,000 (36%) were called active. Roughly 18% stayed inconclusive and do not appear here. Cut-off read from the data, not from the text of the source: active = normalized growth mostly below about 0.91 (no sharp cut-off); inconclusive = no clear call, values can overlap the other calls; inactive = mostly above about 0.92. This is one part of the list.

Experiment: chemical genetic growth profiling, strain panel (AID 1159580);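 note: tested at 20 µM; growth read once vehicle control cultures reached saturation at 30 °C; 1 = growth at the plate median or of vehicle wells; lower values mean less growth of the strain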
Details: S. cerevisiae deletion strains, growth OD

Measured: normalized growth

COC(=O)[C@@H](N)Cc1ccc(O)c(O)c1
inactive: locus YAL040C, strain CLN3, hits give low values 1.03 | locus YCL061C, strain MRC1 (second series), hits give low values 0.971 | locus YDR150W, strain NUM1, hits give low values 0.958 | locus YDR363W, strain ESC2, hits give low values 1 | locus YER002W, strain NOP16, hits give low values 1 | locus YMR307W, strain GAS1, hits give low values 0.995 | locus YNL175C, strain NOP13, hits give low values 1 | locus YNL197C, strain WHI3, hits give low values 0.984 | locus YNL224C, strain SQS1, hits give low values 1 | locus YOR083W, strain WHI5 (second series), hits give low values 0.993 | locus YPL055C, strain LGE1, hits give low values 0.971 | locus YPL241C, strain CIN2, hits give low values 1.01
